# Measurements taken from PubChem BioAssay (NCATS).
# Where “and” joins values, the source holds several entries; their conditions need not be identical. Equal entries are not always repeated. Inconclusive results are not listed. A call without a number means that no potency is given here. Calls of active or inactive are those of the source. Unless noted, calls come from the whole dose curve; as a rule, active = well fitted curve in the direction sought with a large enough effect; inconclusive = small, poorly fitted or top-dose-only effect, or another doubt; inactive = no such curve, though single readings can be large; an effect the other way counts as inactive or inconclusive.
# Assays:
# [1] = Cell Viability - Renal Proximal Tubule (AID 545); note: nearly all actives have a fitted effect of over 40% in size
# In short: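 In this qHTS format, normal rat kidney-derived proximal tubule cells in complete culture medium receive compound titrations, then sit 40 hours at 37 °C before luciferase-based ATP quantitation; potency is reported as AC50 from concentration-response curves.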
# [2] = Cellular Toxicity (caspase-3) HepG2 (AID 654);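 note: cells exposed to compound for 16 hours before reading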
# In short: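 Caspase 3/7 activation in HepG2 is measured as rising luminescence after a 16 hr treatment at 37 °C. Values are scaled between DMSO basal and 100 uM tamoxifen, and AC50 is fitted with the Hill equation.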
# [3] = Cellular Toxicity (caspase-3) SK-N-SH (AID 661);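 note: cells exposed to compound for 16 hours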
# In short: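 Cells were seeded and incubated 5 hr at 37 °C, dosed with compound over a concentration range for 16 hr, then given Caspase-Glo 3/7 reagent for 1 hr at room temperature before luminescence reading.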
# [4] = target: Cytochrome P450 3A4 (Homo sapiens) (UniProt P08684); experiment: qHTS Assay for Inhibitors and Substrates of Cytochrome P450 3A4 (AID 884); note: series mostly up to about 57 µM; nearly all actives have a fitted effect of over 50% in size
# Cytochrome P450 3A4 (Homo sapiens), sequence (P08684 whole entry, looked up): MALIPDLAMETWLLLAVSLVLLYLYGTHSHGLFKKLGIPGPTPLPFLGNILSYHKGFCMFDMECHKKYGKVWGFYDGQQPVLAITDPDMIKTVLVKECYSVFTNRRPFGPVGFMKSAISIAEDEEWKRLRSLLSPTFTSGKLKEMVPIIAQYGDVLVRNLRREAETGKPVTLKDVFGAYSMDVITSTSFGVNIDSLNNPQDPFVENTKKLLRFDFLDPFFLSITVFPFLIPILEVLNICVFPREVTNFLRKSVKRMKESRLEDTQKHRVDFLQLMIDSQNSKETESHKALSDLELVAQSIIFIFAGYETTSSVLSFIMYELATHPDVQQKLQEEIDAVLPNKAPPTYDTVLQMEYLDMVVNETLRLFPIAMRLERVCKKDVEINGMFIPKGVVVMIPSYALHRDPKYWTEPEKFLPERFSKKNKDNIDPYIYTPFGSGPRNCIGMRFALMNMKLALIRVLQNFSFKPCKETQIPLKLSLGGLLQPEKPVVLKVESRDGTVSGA
# In short: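 Luminescent readout of luciferin produced by CYP3A4 (20 nM) dealkylation of Luciferin-PPXE, 25 uM (its KM). NADPH-driven reaction ran 60 min at RT after 10 min compound preincubation; data scaled to 57 uM ketoconazole as 100% inhibition.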
# [5] = Cell Viability - LYMP2-004 (AID 966);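 note: cells exposed to compound for 24 h; nearly all actives have a fitted effect of over 65% in size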; note: potency is the fitted concentration of half-maximal effect
# In short: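 qHTS cytotoxicity: human lymphoblastoid line, 24 hr compound treatment, 37 C, complete medium. Viability read as cellular ATP via luciferase luminescence; tetraoctylammonium bromide served as positive control.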
# [6] = Cell Viability - LYMP2-015 (AID 971);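 note: cells exposed to compound for 24 h; nearly all actives have a fitted effect of over 55% in size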; note: potency is the fitted concentration of half-maximal effect
# In short: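 Cells are seeded at 2500 per well and incubated 5 hr at 37 C. Compounds are added across a concentration series for 24 hr at 37 C. CellTiter-Glo is added, and luminescence is read after 30 min at room temperature.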
# [7] = Cell Viability - LYMP2-010 (AID 981);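 note: cells exposed to compound for 24 hours at 37 °C; nearly all actives have a fitted effect of over 55% in size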; note: potency is the fitted concentration of half-maximal effect
# In short: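 Steps: seed 2500 LYMP2-010 cells per well; incubate 5 hr at 37 C; add compound; incubate 24 hr at 37 C; add CellTiter-Glo, wait 30 min at room temperature; read luminescence. Concentration-response fitted to Hill equation for AC50.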
# [8] = Cell Viability - LYMP2-012 (AID 982);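 note: cellular ATP by luciferase luminescence where a drop means cytotoxicity; cells exposed to compound for one day before reading; nearly all actives have a fitted effect of over 55% in size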; note: potency is the fitted concentration of half-maximal effect
# [9] = Cell Viability - LYMP2-018 (AID 985);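 note: compound exposure lasted 24 hr at 37 °C; nearly all actives have a fitted effect of over 50% in size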; note: potency is the fitted concentration of half-maximal effect
# In short: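 Seed 2500 lymphoblastoid cells per well, incubate 5 hr at 37 C, add compound and incubate 24 hr at 37 C, add CellTiter-Glo, wait 30 min at room temperature, then read luminescence.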
# [10] = Cell Viability - LYMP2-020 (AID 986);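 note: cells exposed to compound for 24 h at 37 °C; nearly all actives have a fitted effect of over 55% in size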; note: potency is the fitted concentration of half-maximal effect
# In short: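 Seed 2500 cells per well and incubate 5 hr at 37 C. Add compounds at a concentration series and incubate 24 hr at 37 C. Add CellTiter-Glo, wait 30 min at RT, read luminescence, and fit a Hill curve for AC50.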
# [11] = target: Thyroid hormone receptor beta (Homo sapiens) (UniProt P10828); experiment: qHTS assay for small molecule agonists of thyroid hormone receptor beta signaling (AID 588545; calls by dose curve)
# Thyroid hormone receptor beta (Homo sapiens), sequence (P10828 whole entry, looked up): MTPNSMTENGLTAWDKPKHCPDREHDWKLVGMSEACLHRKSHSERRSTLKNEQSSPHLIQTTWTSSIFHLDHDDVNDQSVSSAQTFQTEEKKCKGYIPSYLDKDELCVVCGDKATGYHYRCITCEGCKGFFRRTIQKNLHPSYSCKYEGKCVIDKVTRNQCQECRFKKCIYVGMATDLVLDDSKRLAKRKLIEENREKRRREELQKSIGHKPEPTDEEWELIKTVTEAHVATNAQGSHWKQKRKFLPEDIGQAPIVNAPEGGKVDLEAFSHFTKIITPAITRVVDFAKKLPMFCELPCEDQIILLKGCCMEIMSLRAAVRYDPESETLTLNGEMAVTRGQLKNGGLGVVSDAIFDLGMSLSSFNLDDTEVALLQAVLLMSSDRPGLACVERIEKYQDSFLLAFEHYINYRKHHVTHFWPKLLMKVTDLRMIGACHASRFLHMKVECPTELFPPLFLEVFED
# In short: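 Efficacy and EC50 values derive from Hill fits of qHTS titration data, normalized to 10 nM T3 and DMSO-only wells. HEK 293 reporter cells were stimulated for 18 hrs at 37 C, with beta-lactamase activity measured by CCF4 fluorescence.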
# [12] = qHTS assay for small molecule antagonists of retinoid X receptor alpha signaling (AID 588546; active = well fitted inhibition curve with a large enough effect in the signal ratio, with a control signal flat, not every such curve was filed as active; the % refers to the signal ratio;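 note: cells stimulated with 9-cis-retinoic acid as agonist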); details: HEK293T RXRa-UAS-bla, beta-lactamase ratio, antagonist mode; measured here: W530 green channel, cytotoxicity proxy
# In short: (§1)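 Beta-lactamase reporter inhibition, read as CCF4 fluorescence ratio (ex 405, em 460/530 nm) after 2 h at RT. HEK293T UAS-bla cells, 2500/well, were stimulated with 9-cis-RA at 500 or 100 nM final alongside test compound for 18 h at 37 C.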
# [13] = target: Retinoic acid receptor RXR-alpha (Homo sapiens) (UniProt P19793); experiment: as above; details: HEK293T RXRa-UAS-bla, beta-lactamase ratio, antagonist mode
# Retinoic acid receptor RXR-alpha (Homo sapiens), sequence (P19793 whole entry, looked up): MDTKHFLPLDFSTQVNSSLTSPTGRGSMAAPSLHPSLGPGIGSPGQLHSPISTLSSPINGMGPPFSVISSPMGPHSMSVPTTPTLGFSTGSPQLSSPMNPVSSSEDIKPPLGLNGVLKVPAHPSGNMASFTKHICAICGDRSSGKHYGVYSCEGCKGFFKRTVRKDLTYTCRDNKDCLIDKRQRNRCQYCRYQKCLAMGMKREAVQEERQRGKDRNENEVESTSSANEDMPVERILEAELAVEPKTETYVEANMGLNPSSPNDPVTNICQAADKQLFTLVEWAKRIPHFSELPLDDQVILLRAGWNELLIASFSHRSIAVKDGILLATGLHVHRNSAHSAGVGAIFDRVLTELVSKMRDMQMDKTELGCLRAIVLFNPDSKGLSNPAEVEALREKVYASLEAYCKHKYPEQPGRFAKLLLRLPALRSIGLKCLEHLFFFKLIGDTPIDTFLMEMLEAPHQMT
# In short: as §1
# [14] = target: Voltage-gated inwardly rectifying potassium channel KCNH2 (Homo sapiens) (UniProt Q12809); experiment: qHTS Assay for Small Molecule Inhibitors of the Human hERG Channel Activity (AID 588834);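 note: top concentration of the series differs between compounds; lower thallium flux fluorescence means stronger hERG block; nearly all actives have a fitted effect of over 50% in size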
# Voltage-gated inwardly rectifying potassium channel KCNH2 (Homo sapiens), sequence (Q12809 whole entry, looked up): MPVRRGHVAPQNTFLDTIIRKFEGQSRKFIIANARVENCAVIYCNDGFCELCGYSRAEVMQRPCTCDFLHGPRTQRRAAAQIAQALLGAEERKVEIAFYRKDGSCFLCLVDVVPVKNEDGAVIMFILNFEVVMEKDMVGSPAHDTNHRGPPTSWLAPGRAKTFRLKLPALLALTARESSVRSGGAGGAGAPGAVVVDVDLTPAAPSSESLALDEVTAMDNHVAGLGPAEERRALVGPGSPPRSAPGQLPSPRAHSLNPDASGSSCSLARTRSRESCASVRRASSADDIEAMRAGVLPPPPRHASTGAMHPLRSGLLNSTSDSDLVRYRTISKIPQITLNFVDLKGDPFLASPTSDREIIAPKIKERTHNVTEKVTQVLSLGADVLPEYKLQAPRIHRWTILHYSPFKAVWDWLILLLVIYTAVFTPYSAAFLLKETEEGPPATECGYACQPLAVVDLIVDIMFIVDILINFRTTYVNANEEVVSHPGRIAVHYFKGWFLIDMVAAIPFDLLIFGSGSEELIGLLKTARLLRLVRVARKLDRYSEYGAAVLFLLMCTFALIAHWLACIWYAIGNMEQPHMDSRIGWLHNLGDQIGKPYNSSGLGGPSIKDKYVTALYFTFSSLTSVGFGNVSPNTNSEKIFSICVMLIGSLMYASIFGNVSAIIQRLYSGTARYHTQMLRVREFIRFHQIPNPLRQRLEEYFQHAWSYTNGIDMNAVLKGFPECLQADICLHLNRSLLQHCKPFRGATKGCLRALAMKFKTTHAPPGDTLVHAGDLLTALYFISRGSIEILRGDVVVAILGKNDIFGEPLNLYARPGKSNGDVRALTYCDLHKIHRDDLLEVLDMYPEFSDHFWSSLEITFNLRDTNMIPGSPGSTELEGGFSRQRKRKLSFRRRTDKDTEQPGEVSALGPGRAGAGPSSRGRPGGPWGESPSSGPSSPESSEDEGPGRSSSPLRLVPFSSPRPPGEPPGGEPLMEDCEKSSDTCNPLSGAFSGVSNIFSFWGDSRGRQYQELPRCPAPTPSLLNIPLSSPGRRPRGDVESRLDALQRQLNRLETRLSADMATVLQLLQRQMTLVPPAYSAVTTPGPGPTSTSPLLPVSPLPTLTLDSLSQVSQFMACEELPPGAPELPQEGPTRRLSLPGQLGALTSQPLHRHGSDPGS
# In short: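 Homogeneous FluxOR thallium flux assay using hERG-expressing U2OS cells (BacMam). Compound treatment about 10 minutes preceded stimulation; reduced fluorescence taken as channel block.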
# [15] = qHTS assay for environmental chemicals that activate the Aryl hydrocarbon Receptor (AhR) signaling pathway (AID 651777); details: 1A2-DRE human hepatoma cells, luciferase, 24 h; activation: stronger effect = higher value; note: nearly all actives have a fitted effect of over 15% in size
# In short: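 Following a 24 hr incubation with test chemicals at 37 C and 5% CO2, 1A2-DRE human hepatoma cells received One-Glo reagent; after 30 min at room temperature, luciferase output reflected CYP1A2 induction via AhR.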
# [16] = target: Nuclear receptor ROR-gamma (Homo sapiens) (UniProt P51449); experiment: qHTS assay for small molecule antagonists of the retinoid-related orphan receptor gamma (ROR-gamma) signaling pathway (AID 651802);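 note: CHO cells with doxycycline-induced ROR-gamma expression; series mostly up to about 92 µM; nearly all actives have a fitted effect of over 60% in size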
# Nuclear receptor ROR-gamma (Homo sapiens), sequence (P51449 whole entry, looked up): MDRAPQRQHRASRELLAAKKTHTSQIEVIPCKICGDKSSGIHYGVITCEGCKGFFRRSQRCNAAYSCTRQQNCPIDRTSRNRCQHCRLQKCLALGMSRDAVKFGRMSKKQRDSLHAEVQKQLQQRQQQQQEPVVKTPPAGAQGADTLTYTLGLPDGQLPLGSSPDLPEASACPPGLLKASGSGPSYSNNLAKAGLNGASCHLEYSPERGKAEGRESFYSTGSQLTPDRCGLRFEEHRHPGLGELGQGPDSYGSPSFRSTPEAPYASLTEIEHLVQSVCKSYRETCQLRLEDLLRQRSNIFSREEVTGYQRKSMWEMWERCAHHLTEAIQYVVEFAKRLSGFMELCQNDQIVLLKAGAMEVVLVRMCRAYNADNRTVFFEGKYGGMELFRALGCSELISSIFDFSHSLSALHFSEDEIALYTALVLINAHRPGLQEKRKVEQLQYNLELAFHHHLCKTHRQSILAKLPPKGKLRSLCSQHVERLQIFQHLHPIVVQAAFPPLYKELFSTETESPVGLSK
# In short: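 Steps: cells dispensed; compound or DMSO transferred by pin tool; doxycycline added to induce the ROR response element-driven luciferase; plates held 16hr at 37C; ONE-Glo added and luminescence measured.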
# [17] = qHTS assay for cell viability of the p53RE-bla HCT-116 cell line (AID 743292); note: nearly all actives have a fitted effect of over 55% in size
# In short: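 After plating at 4,000 cells per well and a 5 h rest at 37 C, HCT-116 cells carrying p53RE-bla received test chemicals in DMSO. Sixteen hours later at 37 C, CellTiter-Glo was added and luminescence recorded following 30 min at room temperature.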
# [18] = Cell Viability - SK-N-SH (AID 435; calls by dose curve;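 note: potency is the fitted concentration of half-maximal effect; compound exposure lasted 40 h at 37 °C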); details: SK-N-SH neuroblastoma cell viability qHTS
# In short: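 Human neuroblastoma line, 40 h exposure at 37 °C, ATP quantified via luciferase luminescence; DMSO and 100 uM tamoxifen define 0 and 100% inhibition for AC50 fitting.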
# [19] = qHTS assay for small molecule agonists of retinoid X receptor alpha signaling (AID 588544; calls by dose curve); details: HEK293T RXRa-UAS-bla, beta-lactamase reporter, 18 h; 530 nm emission
# [20] = target: Retinoic acid receptor RXR-alpha (Homo sapiens) (UniProt P19793); experiment: as above
SMILES,outcome [1],outcome [2],Potency [3],Potency [4],Potency [5],Potency [6],Potency [7],Potency [8],Potency [9],Potency [10],Potency [11],max response [12],max response [13],Potency [14],activation [15],Potency [16],Potency [17],Potency [18],max response [19],outcome [20]
CN1CSC(=S)N(C)C1,inactive,inactive,inactive,inactive,31.6 µM (active),31.6 µM (active),20 µM (active),25.1 µM (active),12.6 µM (active),39.8 µM (active),inactive,5.73%,-34.7% (inactive),inactive,-0.101% (inactive) and -0.0706% (inactive),inactive,inactive,,,
C(CCOCC1CO1)COCC1CO1 (stereo not drawn),inactive,inactive,inactive,inactive,,inactive,,inactive,,inactive,inactive,5.96%,15.6% (inactive),inactive,0.374% (inactive),inactive,inactive,27.7 µM (inactive),-1.76%,inactive
O=[N+]([O-])/C=C/c1ccccc1,,,inactive,inactive,,39.8 µM (active),50.1 µM (active),,,50.1 µM (active),inactive,-11.2%,-0.636% (inactive),inactive,,inactive,inactive,,-4.59%,inactive
N#CC(Cl)(Cl)Cl,inactive,inactive,inactive,inactive,inactive,inactive,inactive,inactive,inactive,inactive,inactive,-17.2%,11.1% (inactive),inactive,0.19% (inactive),inactive,inactive,> 92 µM (inactive),-10.8%,inactive
CC(C)(C)OOC(=O)c1ccccc1,inactive,,inactive,inactive,inactive,inactive,inactive,inactive,inactive,inactive,inactive,-18.8% and -11.9%,2.22% (inactive) and 6.61% (inactive),inactive,-1.19% (inactive) and 0.23% (inactive),inactive,inactive,> 92 µM (inactive),3.54% and -7.62%,inactive
COC(C)(C)C,inactive,,inactive,inactive,inactive,inactive,inactive,inactive,inactive,inactive,inactive,-12.9%,6.43% (inactive),inactive,-1.78% (inactive),inactive,inactive,> 92 µM (inactive),9.16%,inactive
Cc1cc(Cl)ccc1O,inactive,,inactive,inactive,inactive,inactive,inactive,inactive,inactive,inactive,inactive,-5.47%,-5.53% (inactive),inactive,0.484% (inactive),,,> 92 µM (inactive),-4.59%,inactive
Nc1c(Br)cc([N+](=O)[O-])cc1[N+](=O)[O-],inactive,inactive,inactive,,inactive,inactive,,inactive,inactive,inactive,inactive,,,inactive,3.36% (inactive),inactive,inactive,> 92 µM (inactive),-9.23%,inactive
